The whole screen tested about 68,000 compounds, of which about 2,700 (4%) showed an effect of 50% or more. For the sample, strong results were picked, then their nearest neighbours and some compounds at random.

In this experiment the test system is Plasmodium berghei. Briefly: Screen against P. berghei liver stage (PbLuc), transformed with Luciferase, at 2uM. In kind it is functional, HepG2. Conditions: tested at 2 uM.
Regarding `CCN1CCOCC2(CCCN(C(=O)c3conc3C)C2)C1` (stereo unspecified), the INHIBITION was 16.67%.

Regarding `CCCN(CC)C(=O)c1ncn2c1CN(C)S(=O)(=O)c1ccccc1-2`, the INHIBITION is 15.9%. In the case of `Cc1ccc(-c2cc(CNC(=O)N3CCC(N(C)C)CC3)on2)cc1` it was 23.24%; in that of `Cc1c(C(=O)O)nnn1-c1cccc2cccnc12`, -58.01%. With `COCc1cc(CC2(NCc3ccccc3Cl)COC2)no1`, the INHIBITION was 27.54%. In the case of `CN(Cc1cccc(F)c1)C(=O)CN1CCCC1CCc1ccccc1` (stereo unspecified) it was 80.56%; in that of `CC(C)C(C(=O)N1CCCN(c2nccs2)CC1)n1cncn1` (stereo unspecified), 15.47%. For `O=C(c1ccoc1)N1CCO[C@]2(CCC[C@H]2COCc2cccnc2)C1` the value was 5.85%. `Cc1cnc(C(=O)NCC2CCOc3ccccc3C2)cn1` (stereo unspecified): the INHIBITION is 10.05%. In the case of `CNC(=O)c1cccnc1N1CCN(Cc2ccccc2)C(CCO)C1` (stereo unspecified) it was -4.52%; in that of `CC(C)N(Cc1cccc(Cl)c1)Cc1nnsc1Cl`, 16.72%; in that of `Fc1cccnc1O[C@H]1CN(Cc2ccoc2)[C@@H]2CCCO[C@H]12`, -0.18%. In the case of `O=C(Cc1ccccc1)N1CCC(c2nnc(-c3ccccn3)o2)CC1` it was 11.53%; in that of `CCn1cc(CNc2ccc(F)c(F)c2)cn1`, -11.55%. In the case of `Cc1cc(C2CCCN(C(=O)COc3cc(C)on3)C2)n[nH]1` (stereo unspecified) it was 60.64%; in that of `COC[C@@]12CCO[C@@H]1CCN(C(=O)Cc1ccccc1F)C2`, -26.85%; in that of `Cc1cc(C2CCCN(S(=O)(=O)N(C)C)C2)ccn1` (stereo unspecified), -5.34%. In the case of `CCN1CCCC1CN(Cc1ccoc1)CC1CCN(CCOC)CC1` (stereo unspecified), the INHIBITION is 42.2%. Consider `N#CCCN(C(=O)CN1CCCC1c1ccsc1)c1ccccc1F` (stereo unspecified), for which the INHIBITION was determined as 73.05%. In the case of `O=C(c1cccc(S(=O)(=O)NCCCn2cccn2)c1)N1CCOCC1` it was 30.8%; in that of `COC(=O)NCC(=O)N1CCC(Oc2cccc(C)c2)CC1`, -31.79%. Take `CN1CCN(CC(NCc2ccc(F)cc2)c2ccccc2)CC1` (stereo unspecified): the INHIBITION is 58.29%. For `Cn1cc(CN2CCC(F)(F)C3(CCN(c4ncccn4)C3)C2)cn1` (stereo unspecified) the value was 11.54%; for `Cc1noc(-c2ccc(N3CCCC(C(=O)O)C3)nc2)n1` (stereo unspecified), 25.69%.

With `Cc1csc(CN(CC2CCCO2)C(=O)c2cccnc2C)n1` (stereo unspecified), the INHIBITION was -5.92%.

As to `Cc1ccc(C(=O)N2CCn3cc(CN(C)Cc4ccco4)nc3C2)o1`, the INHIBITION was -40.76%. Turning to `Cc1nn(C)cc1-c1cc(C(F)(F)F)c2c(C)nn(CC(=O)O)c2n1`, the INHIBITION is 15.91%. For the molecule `Cc1cccc(-n2nnnc2C(C)(C)Nc2ccccc2C)c1`, the INHIBITION is listed as -20.72%. For `CN(C)C(=O)c1nc2c(s1)CCCN2Cc1ccccc1` the value was -4.2%; for `N#Cc1ccccc1N1CC2(CCCCN2CC2CC2)CC1=O` (stereo unspecified), -47.71%; for `CCOCC(O)CN1CCN(C(=O)c2ccccc2Cl)CC1` (stereo unspecified), -45.23%. In the case of `COCCCNC(=O)C(C)n1nc(-c2ccco2)cc(N)c1=O` (stereo unspecified) it was -1.32%; in that of `Cc1n[nH]c(C2CN(CC(=O)NCCc3ccccc3)CCO2)n1` (stereo unspecified), 19.43%.

On to `COCC(O)CN1CCC(NC(=O)c2cscc2C)CC1` (stereo unspecified), for which the INHIBITION worked out at 50.93%. In the case of `O=c1[nH]c(-c2ccccc2F)nc2c1CCNC2`, the INHIBITION is given as 1.4%.

As to `O=C([C@@H]1CCCO1)N1CCOCC2(CCN(Cc3cccnc3)C2)C1` (stereo partly specified), the INHIBITION is reported as -31.3%. Regarding `O=C(N1CCCC(n2cncn2)C1)C1(c2ccccc2F)CCCC1` (stereo unspecified), the INHIBITION is recorded as -15.28%.

Turning to `CC(C)c1noc(C(C)N2CCN(Cc3ccsc3)CC2)n1` (stereo unspecified), the INHIBITION was found to be 60.31%. For `CC(O)CN1CCN(C(=O)c2ccn(-c3cccc(Cl)c3)n2)CC1` (stereo unspecified) the value was -42.32%; for `CC(C)c1nnc(NC(=O)CSCc2cc(=O)n3ccccc3n2)s1`, 1.87%; for `O=C(c1ccc2c(c1)OCCCO2)N1CCCC(n2ccnc2)C1` (stereo unspecified), 11.95%. Regarding `O=C(c1ccc(-n2cnnn2)cc1)N1CCCC(n2ccnc2)C1` (stereo unspecified), the INHIBITION is reported as 43.79%. With `CCc1nc(CNc2nc3c(s2)c(C)nn3C)cs1`, the INHIBITION is recorded as 51.4%. In the case of `CC(NC(=O)COCC(F)(F)F)c1nnc2n1CCCCC2` (stereo unspecified) it was 15.08%. With `COc1ccc2c(C)nc(N3CCN([C@H]4CCCC[C@@H]4O)CC3)nc2c1`, the INHIBITION is -104.21%.

`Cc1cc(CN2CCCC(CNC(=O)Cn3cccn3)C2)oc1C` (stereo unspecified): the INHIBITION is reported as 2.9%. In the case of `c1ccc(Cn2cccn2)c(CN2CCC3(CCCNC3)C2)c1` (stereo unspecified) it was 31.9%; in that of `O=C(c1c[nH]cn1)N1CCC(F)(F)C2(CCN(c3ncccn3)C2)C1` (stereo unspecified), 38%; in that of `Cc1ncccc1C(=O)Nc1cccc(Cn2ccccc2=O)c1`, 45.67%. Take `O=C(CC1COCCN1)N1CCCN(C2Cc3ccccc3C2)CC1` (stereo unspecified): the INHIBITION was 46.02%. For `CNS(=O)(=O)c1ccc(CNC(=O)NCC2CCCO2)cc1` (stereo unspecified) the value was 39.32%; for `Cc1ccc(N2CC3(COCCN(Cc4cccnc4)C3)OCC2=O)s1` (stereo unspecified), -5.44%; for `COc1cccc(CNCC2CCN(CC(C)O)CC2)c1OC` (stereo unspecified), 61.96%.

In the case of `Nc1nc(CCNc2ncnc3c2CCN(C(=O)C2CC2)C3)cs1`, the INHIBITION was -26.81%.

Take `CCS(=O)(=O)Nc1ccc2[nH]c(C3CCC3)nc2c1`: the INHIBITION is 74.44%. In the case of `Cc1[nH]c2ccc(C(=O)N3C[C@@H](O)[C@H](N4CCOCC4)C3)cc2c1C` it was 21.97%; in that of `COc1ccc(Cl)cc1S(=O)(=O)N(C)CC(=O)Nc1cccnc1`, -66.51%; in that of `O=C(N[C@@H]1CCC[C@@H](N2CCOCC2)[C@@H]1O)c1cc2ccccc2[nH]1`, 8.26%. On to `Cc1ccccc1CNc1ccccc1OCC(=O)N1CCOCC1`, for which the INHIBITION stood at -64.94%.

For the molecule `Cc1cc(CS(=O)(=O)NCC2CCCCC2)on1`, the INHIBITION was 10.22%. As for `Cc1cc(C)cc(C(C)NCc2nnc(C)s2)c1` (stereo unspecified), the INHIBITION is listed as 38.67%.

With `O=C(CCn1cccn1)N1CCC(C2CCN(c3ncccn3)CC2)C1` (stereo unspecified), the INHIBITION was determined as 52.08%. On to `c1cc(CNCC2OCCc3cn(CC4CCOCC4)nc32)ccn1` (stereo unspecified), for which the INHIBITION is -66.93%. `CCC(CO)N(C/C(C)=C/c1ccco1)Cc1ccsc1` (stereo unspecified): the INHIBITION came to 5.85%. For `CC(C)C(=O)N1CCC2(CN(CC3CCCC3)C2)C1`, the INHIBITION was 0.32%. In the case of `Cc1noc(C)c1CCC(=O)N1CCN(CCn2cccn2)CC1` it was 2.18%; in that of `CC(NCc1ccc(-c2ccc(F)cc2)o1)c1nnc2n1CCC2` (stereo unspecified), -40.26%; in that of `CN1CC(C(=O)NC2(c3ccc(Cl)cc3)CCOCC2)CC1=O` (stereo unspecified), 3%.

For `CC(C)N(C)CCC(=O)N1CCCC(c2ccc(C(=O)O)cc2)C1` (stereo unspecified), the INHIBITION was -1.98%. For `Cc1cnc(CNC(=O)[C@@]23CCO[C@@H]2CCN(c2ncccn2)C3)cn1` the value was 4.08%; for `Cc1cnc(CN2C[C@H]3CC(Oc4ccccc4)C[C@H]3C2)cn1` (stereo partly specified), 25.06%; for `CC(CC(=O)NCCCn1cccn1)c1cccnc1` (stereo unspecified), 74.51%. Turning to `Cc1cc(C)c(CNC(=O)c2ccc3c(c2)CCC3)c(=O)[nH]1`, the INHIBITION is listed as 58.52%. Consider `COc1ccc(NC(=O)C2CC2)cc1OCc1cccnc1`, for which the INHIBITION is 21.24%. `Cc1ccccc1OCC(=O)N1CCN(C2CCOC2=O)CC1` (stereo unspecified): the INHIBITION was -42.29%. With `Cc1ccc(CNC(=O)N(Cc2ccccc2F)C2CC2)cn1`, the INHIBITION is recorded as 70.41%. For `CC(C)(C)n1ncc2c(=O)[nH]c(N3CCN(CCO)CC3)nc21` the value was 40.47%; for `CN(C)Cc1cc(=O)n2c(n1)CN(C(=O)c1ccc[nH]1)CCC2`, -16.33%; for `CCN(CC)Cc1cc(C(=O)N2CCC3(CC2)NCCNC3=O)c(C)o1`, 64.71%. With `O=C(c1cccnc1)N(CCO)Cc1cc(Br)ccc1F`, the INHIBITION was -12.09%. In the case of `CC(N)C(=O)N1CCC(Oc2cccc(C(F)(F)F)c2)CC1` (stereo unspecified) it was 48.21%; in that of `Cc1ocnc1C(=O)N(C)[C@@H]1CC[C@@H](n2ccnc2C)[C@@H]1O`, -12.75%. In the case of `Cc1cc(-c2ccccc2C(=O)O)nc(C2CCCCN2C)n1` (stereo unspecified) it was 11.52%. For `CCN(CC)C1(Cc2cc(COC)on2)COC1` the value was 52.36%; for `Cc1noc(C)c1CNC(=O)C(C)Oc1ccccc1F` (stereo unspecified), -23.17%; for `CSc1ccc(C(=O)C2CCCN(C(=O)CCn3cnnn3)C2)cc1` (stereo unspecified), 35.13%. Regarding `O=C(CCn1cc(Cl)cn1)N1CCN(CC2CC2)[C@@H]2CS(=O)(=O)C[C@@H]21`, the INHIBITION is recorded as 59.48%. Turning to `Cc1cc(CS(=O)(=O)NC2CCCc3ccccc32)on1` (stereo unspecified), the INHIBITION is listed as 57.34%. As for `CN1CCCCC1CCC(=O)NCCCn1ncc2ccccc21` (stereo unspecified), the INHIBITION was 28.19%. Regarding `O=C(NC1CC1)N1CCn2c(Cn3cccn3)cnc2C1`, the INHIBITION was 53.08%. With `CC(C)(C)OC(=O)NC1CCCN(Cc2cccs2)C1` (stereo unspecified), the INHIBITION turned out to be 1.08%. In the case of `COc1cccc(S(=O)(=O)NC(=O)COc2c(C)cccc2C)c1` it was 60.31%; in that of `CCCn1nnnc1CN(c1ccc(C)cc1)C(C)C`, 7.67%. Regarding `CCC(=O)NC1CCCN(C(=O)Nc2cc(-c3ccccc3)on2)C1` (stereo unspecified), the INHIBITION is reported as 80.45%. As to `Cc1cc(C)n(C2CCCN(C(=O)c3ccn(C)c(=O)c3)C2)n1` (stereo unspecified), the INHIBITION is listed as -42.24%. For `CCOc1cccc(CCNC(=O)Cc2ccccc2O)n1` the value was 76.82%; for `CC(=O)N1CCC2(CC1)C(=O)N(CC1CC1)c1ccccc12`, 24.15%. Turning to `COc1ccc(CN2CCC[C@@H]3CN(C(=O)c4ccco4)C[C@@H]32)cc1`, the INHIBITION was -24.31%. For `COc1ccc(CCNC(=O)N2CCN(C)[C@@H]3CS(=O)(=O)C[C@@H]32)cc1` the value was 43.44%.

In the case of `Cc1ccc(-c2cc(N)c(=O)n(C(C)C(=O)NCC3CCCCC3)n2)s1` (stereo unspecified), the INHIBITION is recorded as -1.07%. For `COc1ccc(OCc2cc(C(=O)N3CCOCC3)n[nH]2)c(Cl)c1` the value was 15.05%.

(Values after ChEMBL document CHEMBL4513216, “Probing the Open Global Health Chemical Diversity Library for Multistage-Active Starting Points for Next-Generation Antimalarials” (ACS Infect Dis, 2020).)
